From PubChem BioAssay (NCI)
The panel holds about 79,000 compounds, 15% with a hit somewhere; the sample as a whole holds those more often. Cut-off read from the data, not from the text of the source: active = growth inhibition above about 70%; inactive = the rest. Where a SMILES comes first, the peptide text is derived from it. The star is where a group is joined. Boc = CC(C)(C)OC(=O)*

Columns and labels:
[1] = NCI Yeast Anticancer Drug Screen. Data for the rad50 strain (AID 155);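 note: 0% = growth of vehicle-only cultures of the same strain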; details: S. cerevisiae rad50 strain growth inhibition; at 50.0 µM; hits give high values
Method in brief: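 Readout: growth inhibition relative to vehicle-treated cultures. Compound exposure was carried out in a genetically defined yeast strain deficient in DNA damage repair.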

[2] = NCI Yeast Anticancer Drug Screen. Data for the mec2-1 strain (AID 157); details: S. cerevisiae mec2-1 strain, at 50.0 µM, hits give high values
Method in brief: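 Each compound was tested on mec2-1 yeast, a strain altered in DNA damage repair or cell cycle control. Growth inhibition is reported relative to vehicle.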

[3] = NCI Yeast Anticancer Drug Screen. Data for the sgs1 mgt1 strain (AID 161);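 note: 0% = growth of cultures given vehicle only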; details: S. cerevisiae sgs1 mgt1 strain, at 50.0 µM, hits give high values
Method in brief: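 Read-out: growth inhibition vs vehicle controls. Cells: mutant yeast strain deficient in DNA damage repair.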

[4] = NCI Yeast Anticancer Drug Screen. Data for the cln2 rad14 strain (AID 165);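 note: 0% = growth equal to vehicle treated cultures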; details: S. cerevisiae cln2 rad14 strain, at 50.0 µM, hits give high values
Method in brief: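 Test compounds were added to cln2 rad14 yeast cultures; inhibition of growth was then determined by comparison with vehicle treatment.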

[5] = NCI Yeast Anticancer Drug Screen. Data for the bub3 strain (AID 167); details: S. cerevisiae bub3 mutant strain, at 50.0 µM, hits give high values
Method in brief: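 Readout: yeast growth inhibition, expressed relative to vehicle-only wells. The test organism is a mutant strain from a panel with lesions in DNA repair or checkpoint genes.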

[6] = NCI Yeast Anticancer Drug Screen. Data for the mlh1 rad18 strain (AID 175); details: S. cerevisiae mlh1 rad18 strain growth inhibition; at 50.0 µM; hits give high values
Method in brief: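 Inhibition values reflect reduced growth of mutant yeast versus vehicle-treated controls following compound exposure; the mutations affect DNA damage repair.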

Measured: growth inhibition

O=C(O)C1CCCCC1C(=O)NCc1ccco1 (stereo not given)
inactive: [1] 5.25% | [2] 4.55% | [3] 4.05% | [4] 3.7% | [5] 25.4% | [6] 0.05%

C=CNc1cccc2ccccc12
inactive: [1] 13.8% | [2] 11.6% | [3] 14.2% | [4] 5.85% | [5] 25.1% | [6] 14.7%

S=C1N(c2ccccc2)CCN1c1ccccc1
inactive: [1] -15.2% | [2] -14.9% | [3] -21.9% | [4] -17.2% | [5] -18.9% | [6] -2.65%

N#CCCOCCSCCC#N
inactive: [1] 3% | [2] 5.15% | [3] -5.95% | [4] -5.45% | [5] 1% | [6] -1.8%

CCCCCc1c2nc(c(CCCCC)c3ccc([nH]3)c(CCCCC)c3ccc([nH]3)c(CCCCC)c3nc1C=C3)C=C2
inactive: [1] 0.1% | [2] -11.8% | [3] -10.3% | [4] 23.1% | [5] -10.5% | [6] -15.6%

O=C1C(Cl)=C(NCCCN2CCN(CCCNC3=C(Cl)C(=O)c4ccccc4C3=O)CC2)C(=O)c2ccccc21
inactive: [1] 44.5% | [2] 27.8% | [3] 33.1% | [4] 9.45% | [5] 6.35% | [6] 33.6%

CC(C1=CC=C2[C@@H]3CCC4CC(N(C)C)CC[C@]4(C)C3CC[C@]12C)N(C)C=O (stereo not given in full)
inactive: [1] 6.8% | [2] 8.6% | [3] -16.2% | [4] 6.35% | [5] 4.45% | [6] 1.65%

Cc1onc(-c2c(Cl)cccc2Cl)c1C(=O)SC1=NC(C)N2C(SC(=O)c3c(-c4c(Cl)cccc4Cl)noc3C)=NC(C)N12 (stereo not given)
inactive: [1] 26.6% | [2] 7.4% | [3] 11.3% | [4] 11.7% | [5] 18.6% | [6] 16.6%

O=c1oc2ccccc2c(N2CCCCC2)c1Cl
inactive: [1] 1.6% | [2] 40.6% | [3] 12.3% | [4] 22.1% | [5] 17.6% | [6] 15%

CCC(=O)NC(C(=O)O)C(C)(C)S (stereo not given)
inactive: [1] -0.4% | [2] -3.65% | [3] 0.1% | [4] 5.9% | [5] 2.4% | [6] -3.95%

Cc1ccc(O)c(O)c1
inactive: [1] 33.9% | [2] -13.1% | [3] -6.45% | [4] -8.9% | [5] -20.3% | [6] 23.9%

CCOC(=O)C(CC(C)C)NC(=O)C(Cc1ccccc1)NC(=O)CNC(=O)OC(C)(C)C (stereo not drawn) (Boc-Gly-Phe-Leu-OEt; configuration not given here)
inactive: [1] 7.65% | [2] 7.35% | [3] 9.45% | [4] -11.7% | [5] 7.2% | [6] 18.2%

CCN(CC)CCCN1CCc2c([nH]c3ccccc23)C1c1cccnc1 (stereo not given)
inactive: [1] -4.2% | [2] -18.4% | [3] -0.3% | [4] 5.9% | [5] -18.1% | [6] -17.4%

O=[N+]([O-])c1ccc(N=NC(=S)NNc2ccccc2)cc1
inactive: [1] 38.9% | [2] 0.65% | [3] 39.5% | [4] -3.35% | [5] 20.2% | [6] 23.5%

COc1nnc(-c2ccccc2)c(-c2ccccc2)n1
inactive: [1] 13.2% | [2] 20.3% | [3] -2.25% | [4] -9.6% | [5] 25.5% | [6] 6.5%

CN(C)CCNC(=O)c1cc([N+](=O)[O-])cn1C
inactive: [1] 10.9% | [2] -1.4% | [3] 9.15% | [4] 7.65% | [5] 1.25% | [6] -68.2%

OC(c1cc(-c2ccccc2)nc2c1ccc1ccccc12)C1CCCCN1 (stereo not given)
inactive: [1] 32.5% | [2] 16.7% | [3] -17.1% | [4] 14% | [5] 11.6% | [6] 26.4%

COC(=O)C1CN(c2ccccc2)CCC1=O (stereo not given)
inactive: [1] -28.9% | [2] -31.8% | [3] -0.55% | [4] -35.7% | [5] -10.3% | [6] -12.7%

CC1=C(O[Si](C(C)C)(C(C)C)C(C)C)C2CC1(OS(=O)(=O)C(F)(F)F)[C@H]1C(=O)N(c3ccccc3)C(=O)[C@@H]21 (stereo not given in full)
inactive: [1] -4.8% | [2] -11.4% | [3] 0.3% | [4] 17.4% | [5] 5.2% | [6] -20.9%

CC(C)C(O)C[N+](=O)[O-] (stereo not given)
inactive: [1] 66.3% | [2] 6.8% | [3] 20.3% | [4] 6.25% | [5] 13.6% | [6] 16.6%
